S1P2 blocker – S1P2 (human) receptor antagonism | 0.21% of 97,000 active | cell-based S1P2 antagonist assay, inhibition at 5 uM | AID 736 | inhibition, % at 5 µM | O95136; in the data active = inhibition above about 45%;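 note: CRE beta-lactamase reporter cells expressing human S1P2 stimulated with S1P; 0% = agonist at EC80 alone and 100% = agonist plus reference antagonist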
GALR2 antag – blocks the human galanin receptor 2; 0.39% of 140,000 active; AID 828; GALR2-expressing cells, antagonist mode; inhibition, % at 4 µM;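 note: cells stimulated with galanin 1-16 at roughly its EC80; 0% = agonist challenge control and 100% = basal control without agonist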
Target sequence (O43603 whole entry, looked up): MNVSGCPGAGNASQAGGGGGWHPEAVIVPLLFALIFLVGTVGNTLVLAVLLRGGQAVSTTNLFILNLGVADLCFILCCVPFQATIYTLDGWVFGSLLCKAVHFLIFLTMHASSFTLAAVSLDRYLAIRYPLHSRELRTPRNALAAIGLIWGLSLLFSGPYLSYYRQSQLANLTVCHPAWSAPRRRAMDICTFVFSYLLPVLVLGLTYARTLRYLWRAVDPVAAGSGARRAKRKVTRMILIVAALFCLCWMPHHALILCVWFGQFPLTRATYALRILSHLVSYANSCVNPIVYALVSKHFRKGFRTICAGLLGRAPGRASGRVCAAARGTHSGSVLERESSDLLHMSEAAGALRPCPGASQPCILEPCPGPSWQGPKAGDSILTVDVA
GALR2 ag – agonists of human galanin receptor 2 (GALR2). GALR2-expressing cells, agonist activation read-out. activation, % (no concentration beside the values). 0.48% of 140,000 active; in the data active = activation above about 5%, passing the limit was not always enough;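 note: 0% = vehicle buffer wells and 100% = reference agonist at full effect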
hDAT+cocaine – human DAT dopamine uptake with cocaine, either direction; B-score at 10 µM; LLC-PK1 hDAT cells, [14C]-dopamine uptake with cocaine IC80; actives deviate in either direction; Q01959; AID 449768; 1.3% of 110,000 active;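 active = Z score or B-score, a plate-position-corrected score, falls beyond the plate's 99.7% confidence bounds, in either direction; inactive = both scores lie inside the 99.7% bounds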;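 note: scored against the spread of the other compound wells on the same plate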
S1P2 ag – agonists of human S1P2 receptor; O95136; S1P2-expressing cell line, agonist reporter read-out; activation, % at 4.5 µM; 0.46% of 97,000 active; AID 729; in the data active = activation above about 16%;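 note: 0% = vehicle low control and 100% = maximal reference agonist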
GALR2 ant conf – GALR2 (human) antagonism confirmed; shares compounds with GALR2 antag; GALR2-expressing cells, antagonist mode, inhibition; inhibition, % at 4 µM; 60% of 480 active; AID 866;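 note: cells stimulated with galanin at about its EC80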
BLA inhib ctr – counter-screen for GALR2 antagonists: beta-lactamase reporter inhibitors. CHO NFAT-BLA reporter, beta-lactamase FRET, thapsigargin-stimulated. AID 867. inhibition, % at 4.2 µM. shares compounds with GALR2 antag. 36% of 480 active;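 active = inhibition above the mean inhibition across tested compounds plus 3 SD, cut at about 27% in these data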;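 note: 0% = 500 nM thapsigargin stimulated wells and 100% = unstimulated BSA only wells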
* hit, by the source's call; x = no result shown; ! = repeats disagree. In the library only some 2.1% were active in any assay of this set; here they are far more common. Cut-off read from the data, not from the text of the source, unless noted: active = inhibition above about 27%; inactive = the rest.

SMILES | S1P2 blocker | GALR2 antag | GALR2 ag | hDAT+cocaine | S1P2 ag | GALR2 ant conf | BLA inhib ctr
CCN(CC)c1ccc2c(C)c(-c3ccc(N)cc3)c(=O)oc2c1 | x | 15 | 4 | x | x | x | x
Clc1ccc(OCCN2CCN(c3ncnc4sccc34)CC2)cc1 | x | 40* | 0 | -0.27 | x | 49* | 14
O=C(CSc1nc2ccccc2s1)N1c2ccccc2Sc2ccc(Cl)cc21 | 0 | 1 | -2 | x | -1 | x | x
Cc1cc(C(=O)N2CCN(C(c3ccccc3)c3ccccc3)CC2)on1 | x | x | x | 0.41 | x | x | x
Cc1ccc(S(=O)(=O)c2c(N)n(/N=C/c3ccco3)c3nc4ccccc4nc23)cc1 | -9 | -10 | -1 | 0.67 | -5 | x | x
COc1cccc(-n2nnnc2S(C)(=O)=O)c1 | 17 | 33* | -3 | -0.027 | -7 | 55* | 58*
c1cnc2c(c1)ccc1cccnc12 | x | 36* | -2 | 0.88 | x | 48* | -2
CCCOCCOC(=O)C1=C(C)NC(=O)NC1c1cc(Cl)c(O)c(OC)c1 (configuration not stated) | 17 | 4 | -3 | -0.66 | -9 | x | x
O=S(=O)(Nc1cc(Sc2cccc3cccnc23)c(O)c2ccccc12)c1ccccc1 | x | 31* | 0 | x | x | 24 | 10
N#Cc1c(-c2ccccc2F)cc(C2CC2)nc1SCC(=O)c1cccs1 | x | 28* | -1 | x | x | 32* | 32*
N#C/C(=C\c1cccs1)c1nc2ccccc2[nH]1 | x | 32* | -1 | x | x | 30* | 8
O=CNCC(=O)NCCc1ccc(Cl)cc1 | -11 | -5 | 0 | -0.52 | -5 | x | x
CN(/N=C\c1ccc(O)c(O)c1)c1nc(-c2ccccc2)cc(-c2ccccc2)n1 | x | 47* | 0 | x | x | 64* | 81*
Oc1ccc(Nc2nc3ccccc3nc2Nc2ccc(O)cc2)cc1 | 21 | 32* | 0 | 1.3 | -1 | 34* | 33*
CC(C)(CS(=O)(=O)[O-])NC(=O)CC[N+](C)(C)CCO | 7 | 10 | 0 | -0.26 | -2 | x | x
CC1(C)CC(=O)C=C(NC2=CC3OC(c4ccccc4)OCC3OC2=O)C1 (configuration not stated) | x | 69* | -1 | x | x | 76* | 65*
CC1=NNC(=O)/C1=C\c1cn(-c2ccccc2)nc1-c1cccs1 | x | 31* | -1 | x | x | -2 | 22
O=C(N/N=C/c1cn(-c2ccccc2)nc1-c1cccs1)c1ccccc1F | x | 14 | -1 | x | x | x | x
CNc1nc2cc([N+](=O)[O-])c([N+](=O)[O-])cc2nc1NC | x | 54* | -2 | x | x | 65* | 10
CC(C)c1ccc(/C=C(/C#N)c2nnc(NC(=O)c3ccccc3)s2)cc1 | x | -8 | 0 | x | x | x | x
CC(=O)C(=Nc1ccccc1Cl)NNc1ccc(Cl)cc1 | -31 | 28* | -2 | -1.2 | -4 | 14 | 0
CCOC(=O)c1cnn(-c2nc3c(C)cccc3s2)c1C(F)(F)F | -14 | 5 | -2 | -0.45 | 0 | x | x
CN(C)CCOc1ncnc2c1oc1ccccc12 | -16 | 2 | -2 | -0.74 | -4 | x | x
O=C(NCC1CC1)C1(C(F)(F)F)CC(CCCO)CCCO1 (configuration not stated) | x | x | x | 0.082 | x | x | x
O=[N+]([O-])c1cc(C=Nc2ccc3ccccc3c2)ccc1Br | x | 33* | -2 | x | x | 13 | 5
SMILES | S1P2 blocker | GALR2 antag | GALR2 ag | hDAT+cocaine | S1P2 ag | GALR2 ant conf | BLA inhib ctr
COC(=O)c1cc2c(=O)n3ccccc3nc2n(Cc2cccnc2)c1=N | 12 | 0 | 1 | 0.75 | 2 | x | x
O=C(Nc1ccc2c(c1)OCO2)C1CCCN1C(=O)OCc1ccccc1 (configuration not stated) | x | 16 | -3 | 0.022 | x | x | x
Cc1ccc(-n2c(Cl)c(Cl)nc(Cl)c2=O)cc1 | x | 81* | 2 | x | x | 92* | 99*
O=C(CC(NC(=O)c1ccccc1)c1ccccc1)Nc1cccc2ccccc12 (configuration not stated) | x | 20 | 2 | x | x | x | x
CC1=C(C(=O)OCc2ccccc2)C(c2cccnc2)c2c(n(C)c(=O)n(C)c2=O)N1 (configuration not stated) | 17 | 3 | -1 | 0.72 | -2 | x | x
CCOC(=O)c1c(NC(=O)COc2cccc3c2CCN(CC)C3=O)sc2c1CCC2 | x | 4 | 0 | x | x | x | x
O=c1c(Cl)c(Cl)cnn1-c1ccccc1 | x | 88* | -3 | x | x | 92* | 78*
CCOC(=O)N1CCC(N2C(=O)c3ccc(C(=O)Nc4ccc(F)cc4F)cc3C2=O)CC1 | x | 28* | -1 | -0.25 | x | -2 | 0
CC1(C)CC(=O)/C(=C\c2cccc([N+](=O)[O-])c2)C(C)(C)N1 | x | 27* | -1 | x | x | 34* | 13
CC(=O)Nc1ccccc1OCC(=O)c1cc(C)n(Cc2cccs2)c1C | x | 39* | -1 | -0.58 | x | 51* | 24
COc1ccc(S(=O)(=O)Nc2ccccc2-c2nnn(CC(=O)Nc3ccccc3OC)n2)cc1 | x | 28* | -1 | x | x | 23 | 11
CC1(C)CC(=O)C2=C(C1)N(c1ccc(F)cc1)C(=O)C2(NC(=O)c1ccccc1)C(F)(F)F (configuration not stated) | x | -2 | -2 | x | x | x | x
Fc1ccc(SCCc2ccncc2)cc1 | 18 | 32*! | -3 | 0.1 | -5 | 6 | 0
O=C(O)[C@H](CO)Nc1ncnc2sc3c(c12)CCC3 | 5 | -4 | 0 | x | -4 | x | x
Cc1cc(Cl)c(S(=O)(=O)NC2CCCC2)cc1OCC(=O)NC1CCCCC1 | 8 | 9 | -1 | -1.1 | -5 | x | x
CC1(C)CC(=O)C2=C(C1)N(Cc1ccccc1)C(=O)C2(NC(=O)C(C)(C)C)C(F)(F)F (configuration not stated) | -5 | 2 | -2 | -0.037 | -8 | x | x
Cc1ccn2c(Nc3ccc4c(c3)OCO4)c(-c3ccccn3)nc2c1 | x | 30* | -2 | x | x | 20 | 26
C#CC(=O)N(c1cccc(OC)c1)C(C(=O)NC1CCCC1)c1cccs1 (configuration not stated) | 41 | 62* | -2 | -1 | -8 | 72* | 58*
COc1cc(C(Nc2ccc3c(c2)OCO3)C(=O)NC2CCCCC2)cc(OC)c1OC (configuration not stated) | -4 | -1 | -3 | 1 | -2 | x | x
Fc1ccc(NC(=S)N2CCCCC2)cc1 | x | 2 | -1 | x | x | x | x
COc1ccccc1-c1nnc2n1N=C(C(C)(C)C)CS2 | 0 | -7 | 0 | 1.3 | -5 | x | x
CCCCCCCCNc1ncnc2ccccc12 | 78* | 39* | -1 | -1.7 | -3 | 54* | 18
O=C(/C=C/c1ccc(Cl)c([N+](=O)[O-])c1)Nc1ccc(NC(=O)c2ccco2)cc1 | x | 33* | -1 | x | x | 18 | 2
COc1cccc(-c2nnc3n2N=C(c2cc(OC)ccc2OC)CS3)c1 | -21 | 2 | -1 | 0.77 | 10 | x | x

Screens deposited in PubChem by several laboratories.
